Data from PubChem BioAssay (NCI).
About 83,000 compounds went through this panel and 20% of them were active in at least one assay; those are over-represented in the sample as a whole.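 Growth was measured after 48 h exposure to one concentration of compound in 96-well plates. Values under 10 count as active.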 The source made the active and inactive calls.

Tests used:
Assay in all cases: NCI-60 one-dose screen, 48 h (100 = growth as untreated, 0 = no growth, -100 = all killed)
Details in all cases: 10 µM unless noted
[1] = test system: NCI-H23 lung
[2] = test system: NCI-H226 lung
[3] = test system: NCI-H322M lung
[4] = test system: HOP-62 NSCLC
[5] = test system: NCI-H460 lung
[6] = test system: NCI-H522 lung
[7] = test system: A549/ATCC NSCLC
[8] = test system: 786-0 renal
[9] = test system: COLO 205 colon
[10] = test system: DU-145 prostate
[11] = test system: K-562 leukemia
[12] = test system: MALME-3M melanoma
[13] = test system: MDA-MB-231 breast
[14] = test system: SF-268 CNS
[15] = test system: SF-295 CNS
[16] = test system: SF-539 CNS
[17] = test system: UACC-257 melanoma
[18] = test system: M14 melanoma
[19] = test system: HCT-15 colon
[20] = test system: RXF 393 renal

Measured: growth

O=C(/C=C/c1ccccc1Cl)c1ccc(O)cc1
active: [10] -7.3%
inactive: [1] 93.7% | [2] 95.2% | [3] 89.5% | [4] 117% | [5] 93.8% | [6] 58.2% | [7] 41.8% | [8] 85% | [9] 90% | [11] 32.8% | [12] 93.1% | [13] 89% | [14] 53.7% | [15] 47.4% | [16] 94.1% | [17] 116% | [18] 76.8% | [19] 37.5%

Clc1ccccc1[C@@H]1C[C@@H]2Cc3cc(Br)c4ccccc4c3N1O2
active: [16] 6.71%
inactive: [1] 50.8% | [2] 73.5% | [3] 61% | [4] 54.3% | [5] 18.1% | [6] 20% | [7] 48% | [8] 56.1% | [9] 33.1% | [10] 61% | [11] 10% | [13] 39% | [20] 39.3% | [14] 46.1% | [15] 24.6% | [17] 47.4% | [18] 20.8% | [19] 35.7%

Nc1ccc(C2=NN(c3ccccc3)C(c3ccc(Cl)cc3)C2)cc1 (centres undefined)
inactive: [1] 92.8% | [2] 90.9% | [3] 88.2% | [4] 87.2% | [5] 99.4% | [6] 22.7% | [7] 83.1% | [8] 78.4% | [9] 101% | [10] 81.7% | [11] 17.5% | [12] 105% | [13] 88.5% | [14] 82.5% | [15] 86.6% | [16] 81.2% | [17] 82.1% | [18] 72.7% | [19] 48.7%

COc1cccc(/C=C2\COc3ccc(O)c(O)c3C2=O)c1OC
inactive: [1] 60.5% | [2] 62.8% | [3] 32.7% | [4] 19% | [7] 32.5% | [9] 72.7% | [14] 17.4% | [15] 83.2% | [17] 26.8%
active: [5] 3.8% | [6] -33.3% | [8] -6.52% | [10] 2.64% | [11] -5.62% | [12] -75.9% | [13] -34.4% | [16] -73% | [19] -10.7%

O=[N+]([O-])c1ccc(N/N=C/c2c(O)ccc3ccccc23)nc1
inactive: [1] 61.4% | [2] 89% | [3] 19.7% | [4] 45.6% | [5] 24.2% | [6] 18.5% | [7] 49.2% | [8] 59.2% | [9] 73.1% | [10] 39.4% | [11] 31.7% | [13] 47.5% | [20] 67.1% | [14] 45.8% | [15] 25.1% | [16] 46% | [17] 29.5% | [18] 65.3% | [19] 24.5%

COc1cc(/C=C2\COc3ccc(O)cc3C2=O)cc(OC)c1
inactive: [1] 93.8% | [2] 94.9% | [3] 90.8% | [4] 86% | [5] 82.4% | [6] 32.3% | [7] 92.3% | [8] 87.6% | [9] 81.6% | [10] 72% | [12] 70.3% | [13] 77% | [14] 85.2% | [15] 93.4% | [16] 80.7% | [17] 82.1% | [19] 37.9%
active: [11] 5.63%

COc1cc(/C=C/C(=O)c2c(-c3ccc(Cl)cc3)nc3sc(C)nn23)cc(OC)c1OC
inactive: [1] 84.3% | [2] 68.3% | [3] 87.5% | [4] 98.8% | [5] 97.2% | [7] 83.8% | [8] 81.4% | [9] 100% | [10] 90.2% | [11] 31.1% | [13] 72.2% | [14] 88.6% | [15] 76.2% | [16] 95.8% | [17] 81.9% | [18] 75.8% | [19] 60.2%
active: [6] -20.1%

CCCOc1ccc2c(c1)CC[C@@H]1[C@@H]2CC[C@@]2(C)[C@H]1CC[C@]2(C)O
active: [11] 1.46%
inactive: [1] 93.2% | [2] 92.3% | [3] 71.4% | [4] 89.7% | [5] 35.8% | [6] 76.4% | [7] 63.7% | [8] 90.3% | [9] 28.2% | [10] 91.6% | [13] 51.1% | [20] 83.7% | [14] 81.5% | [15] 58.7% | [16] 67.5% | [17] 73.8% | [18] 79.5% | [19] 56.7%
